Consider three compounds from ChEMBL document CHEMBL1961873, “Compounds: GSK PKIS; Assays: Nanosyn kinase panel” (2012).

In assay [1] the test system is Epidermal growth factor receptor (Homo sapiens), P00533 [T790M]. The note with it: at 1 µM.
The subject of assay [2] is Epidermal growth factor receptor (Homo sapiens), P00533 [L858R,T790M]. The note with it: at 0.1 µM.
For assay [3] the test system is unchanged. The note with it: at 1 µM.
The target in assay [4] is Ephrin type-A receptor 2 (Homo sapiens) (UniProt P29317). The note with it: at 0.1 µM.
Assay [5] has the same target. As to conditions: at 1 µM.
Assay [6] addresses T1, Ephrin type-A receptor 3 (Homo sapiens) (UniProt P29320).
T1 sequence (whole entry): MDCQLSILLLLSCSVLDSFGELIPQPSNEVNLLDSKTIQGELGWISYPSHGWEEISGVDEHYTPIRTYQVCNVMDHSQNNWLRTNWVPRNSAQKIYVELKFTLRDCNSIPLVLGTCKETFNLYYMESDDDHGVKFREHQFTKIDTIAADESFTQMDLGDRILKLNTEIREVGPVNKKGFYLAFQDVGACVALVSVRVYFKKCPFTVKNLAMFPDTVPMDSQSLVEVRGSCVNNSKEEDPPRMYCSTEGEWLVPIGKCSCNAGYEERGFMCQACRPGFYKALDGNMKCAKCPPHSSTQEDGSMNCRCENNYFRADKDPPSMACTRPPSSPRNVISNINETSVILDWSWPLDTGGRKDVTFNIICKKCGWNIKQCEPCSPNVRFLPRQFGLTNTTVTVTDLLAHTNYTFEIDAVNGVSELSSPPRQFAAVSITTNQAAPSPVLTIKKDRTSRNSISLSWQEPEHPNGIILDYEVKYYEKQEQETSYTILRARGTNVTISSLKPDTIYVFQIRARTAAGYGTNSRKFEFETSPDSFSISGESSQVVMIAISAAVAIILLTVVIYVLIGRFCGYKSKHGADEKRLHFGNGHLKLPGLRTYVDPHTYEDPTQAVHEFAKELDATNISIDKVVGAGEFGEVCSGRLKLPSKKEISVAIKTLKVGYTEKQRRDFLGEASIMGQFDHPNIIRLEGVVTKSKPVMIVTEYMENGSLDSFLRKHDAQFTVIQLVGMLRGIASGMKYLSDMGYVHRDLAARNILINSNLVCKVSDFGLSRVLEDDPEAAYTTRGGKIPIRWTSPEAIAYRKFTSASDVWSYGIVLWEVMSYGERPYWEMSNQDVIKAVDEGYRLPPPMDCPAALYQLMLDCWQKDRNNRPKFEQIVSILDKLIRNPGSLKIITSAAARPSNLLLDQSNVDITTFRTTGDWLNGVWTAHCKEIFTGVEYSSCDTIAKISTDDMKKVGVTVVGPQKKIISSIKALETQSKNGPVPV
As to conditions: at 0.1 µM.

Assay [7] has as its target T1, Ephrin type-A receptor 3 (Homo sapiens). The note with it: at 1 µM.
The target in assay [8] is Ephrin type-A receptor 4 (Homo sapiens) (UniProt P54764). As to conditions: at 0.1 µM.
Assay [9] shares this target. As to conditions: at 1 µM.
In assay [10] the target is T2, Ephrin type-B receptor 2 (Homo sapiens) (UniProt P29323).
T2 sequence (whole entry): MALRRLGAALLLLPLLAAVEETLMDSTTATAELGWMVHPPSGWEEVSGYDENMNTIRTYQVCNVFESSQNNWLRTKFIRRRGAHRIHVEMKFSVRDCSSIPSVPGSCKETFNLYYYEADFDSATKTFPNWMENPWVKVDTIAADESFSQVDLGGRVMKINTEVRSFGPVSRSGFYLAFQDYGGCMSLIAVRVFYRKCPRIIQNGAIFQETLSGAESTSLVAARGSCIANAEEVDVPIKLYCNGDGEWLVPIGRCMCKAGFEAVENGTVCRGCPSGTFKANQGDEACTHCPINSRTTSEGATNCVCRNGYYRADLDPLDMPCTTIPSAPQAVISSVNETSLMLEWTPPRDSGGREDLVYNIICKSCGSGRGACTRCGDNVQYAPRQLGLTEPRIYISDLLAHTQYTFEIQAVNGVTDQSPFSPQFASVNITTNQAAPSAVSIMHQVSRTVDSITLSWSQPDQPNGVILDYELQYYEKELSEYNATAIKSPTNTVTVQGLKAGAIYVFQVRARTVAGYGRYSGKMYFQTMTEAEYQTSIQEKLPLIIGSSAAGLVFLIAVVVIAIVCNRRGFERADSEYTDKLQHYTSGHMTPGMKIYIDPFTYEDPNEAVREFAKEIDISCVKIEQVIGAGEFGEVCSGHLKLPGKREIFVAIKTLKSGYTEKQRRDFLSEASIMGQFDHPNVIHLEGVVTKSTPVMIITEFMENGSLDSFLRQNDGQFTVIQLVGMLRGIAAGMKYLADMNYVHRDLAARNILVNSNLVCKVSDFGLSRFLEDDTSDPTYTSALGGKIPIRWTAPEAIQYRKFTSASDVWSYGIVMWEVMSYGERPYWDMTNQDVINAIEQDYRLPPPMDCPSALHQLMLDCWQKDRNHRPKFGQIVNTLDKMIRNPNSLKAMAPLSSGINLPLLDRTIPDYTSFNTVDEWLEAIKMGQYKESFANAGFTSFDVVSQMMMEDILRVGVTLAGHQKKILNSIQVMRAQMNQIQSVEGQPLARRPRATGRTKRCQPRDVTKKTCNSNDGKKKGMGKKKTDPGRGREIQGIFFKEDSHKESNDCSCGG
As to conditions: at 0.1 µM.

For assay [11], the target named is T2, Ephrin type-B receptor 2 (Homo sapiens). The note with it: at 1 µM.
The target in assay [12] is T3, Ephrin type-B receptor 3 (Homo sapiens) (UniProt P54753).
T3 sequence (whole entry): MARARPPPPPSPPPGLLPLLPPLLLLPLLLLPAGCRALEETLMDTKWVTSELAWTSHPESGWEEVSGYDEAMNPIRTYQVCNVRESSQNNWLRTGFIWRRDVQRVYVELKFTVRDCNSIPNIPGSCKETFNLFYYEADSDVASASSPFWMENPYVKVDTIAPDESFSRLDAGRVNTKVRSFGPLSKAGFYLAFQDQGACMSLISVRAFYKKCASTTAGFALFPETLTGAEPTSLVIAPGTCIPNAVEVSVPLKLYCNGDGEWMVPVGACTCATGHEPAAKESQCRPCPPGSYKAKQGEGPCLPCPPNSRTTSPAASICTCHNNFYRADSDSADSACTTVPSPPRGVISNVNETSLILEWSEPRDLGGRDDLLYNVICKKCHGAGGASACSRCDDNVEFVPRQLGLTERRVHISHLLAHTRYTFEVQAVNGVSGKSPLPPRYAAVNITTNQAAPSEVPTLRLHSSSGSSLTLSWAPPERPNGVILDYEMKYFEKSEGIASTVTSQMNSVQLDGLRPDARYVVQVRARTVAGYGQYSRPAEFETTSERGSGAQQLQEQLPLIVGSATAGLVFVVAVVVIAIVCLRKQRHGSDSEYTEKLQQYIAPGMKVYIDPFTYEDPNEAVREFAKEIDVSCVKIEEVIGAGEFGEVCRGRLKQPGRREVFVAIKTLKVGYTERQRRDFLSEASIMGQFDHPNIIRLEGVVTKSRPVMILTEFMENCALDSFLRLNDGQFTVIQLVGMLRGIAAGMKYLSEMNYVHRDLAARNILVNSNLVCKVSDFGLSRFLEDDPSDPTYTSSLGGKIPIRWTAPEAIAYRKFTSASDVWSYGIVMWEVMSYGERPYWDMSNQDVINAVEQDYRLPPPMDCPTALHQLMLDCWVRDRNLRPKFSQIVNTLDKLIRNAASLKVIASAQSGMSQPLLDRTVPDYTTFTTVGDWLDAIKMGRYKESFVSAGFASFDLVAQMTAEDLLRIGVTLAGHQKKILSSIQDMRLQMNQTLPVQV
The note with it: at 0.1 µM.

In assay [13] the target is T3, Ephrin type-B receptor 3 (Homo sapiens). As to conditions: at 1 µM.
Assay [14] addresses T4, Ephrin type-B receptor 4 (Homo sapiens) (UniProt P54760).
T4 sequence (whole entry): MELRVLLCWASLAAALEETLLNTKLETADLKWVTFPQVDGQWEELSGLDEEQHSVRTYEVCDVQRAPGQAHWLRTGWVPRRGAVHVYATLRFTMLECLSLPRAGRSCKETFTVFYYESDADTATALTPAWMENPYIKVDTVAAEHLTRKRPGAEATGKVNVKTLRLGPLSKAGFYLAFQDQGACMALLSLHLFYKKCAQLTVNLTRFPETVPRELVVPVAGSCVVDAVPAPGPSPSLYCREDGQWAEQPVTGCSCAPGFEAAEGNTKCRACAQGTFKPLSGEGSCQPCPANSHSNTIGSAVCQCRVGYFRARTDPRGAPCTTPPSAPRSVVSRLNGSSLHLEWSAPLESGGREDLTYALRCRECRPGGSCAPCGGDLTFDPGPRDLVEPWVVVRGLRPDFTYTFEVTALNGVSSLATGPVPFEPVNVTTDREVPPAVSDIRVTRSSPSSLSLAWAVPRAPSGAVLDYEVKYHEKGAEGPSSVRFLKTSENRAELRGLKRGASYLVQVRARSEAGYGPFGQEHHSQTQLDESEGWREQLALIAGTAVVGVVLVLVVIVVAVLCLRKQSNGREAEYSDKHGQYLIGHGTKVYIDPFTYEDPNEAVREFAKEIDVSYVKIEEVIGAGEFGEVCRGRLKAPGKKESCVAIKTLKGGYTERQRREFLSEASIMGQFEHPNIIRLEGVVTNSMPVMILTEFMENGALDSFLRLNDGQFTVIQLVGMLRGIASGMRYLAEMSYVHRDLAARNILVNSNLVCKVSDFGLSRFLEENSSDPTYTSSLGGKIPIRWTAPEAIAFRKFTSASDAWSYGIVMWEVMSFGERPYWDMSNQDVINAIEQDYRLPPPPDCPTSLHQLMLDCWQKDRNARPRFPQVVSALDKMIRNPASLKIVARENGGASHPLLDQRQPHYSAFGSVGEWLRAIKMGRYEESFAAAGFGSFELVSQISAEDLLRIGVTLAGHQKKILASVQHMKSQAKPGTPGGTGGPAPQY
As to conditions: at 0.1 µM.

The target in assay [15] is T4, Ephrin type-B receptor 4 (Homo sapiens). The note with it: at 1 µM.
Assay [16] deals with Receptor tyrosine-protein kinase erbB-2 (Homo sapiens) (UniProt P04626). The note with it: at 0.1 µM.
The target is the same in assay [17]. As to conditions: at 1 µM.
Assay [18] addresses Receptor tyrosine-protein kinase erbB-4 (Homo sapiens) (UniProt Q15303). As to conditions: at 0.1 µM.
The target is the same in assay [19]. As to conditions: at 1 µM.
Assay [20] concerns the target Tyrosine-protein kinase Fer (Homo sapiens) (UniProt P16591). The note with it: at 0.1 µM.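 Also: reported figures are averaged percent inhibition of FER.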

Receptor tyrosine-protein kinase erbB-4 (Homo sapiens), sequence (Q15303 whole entry): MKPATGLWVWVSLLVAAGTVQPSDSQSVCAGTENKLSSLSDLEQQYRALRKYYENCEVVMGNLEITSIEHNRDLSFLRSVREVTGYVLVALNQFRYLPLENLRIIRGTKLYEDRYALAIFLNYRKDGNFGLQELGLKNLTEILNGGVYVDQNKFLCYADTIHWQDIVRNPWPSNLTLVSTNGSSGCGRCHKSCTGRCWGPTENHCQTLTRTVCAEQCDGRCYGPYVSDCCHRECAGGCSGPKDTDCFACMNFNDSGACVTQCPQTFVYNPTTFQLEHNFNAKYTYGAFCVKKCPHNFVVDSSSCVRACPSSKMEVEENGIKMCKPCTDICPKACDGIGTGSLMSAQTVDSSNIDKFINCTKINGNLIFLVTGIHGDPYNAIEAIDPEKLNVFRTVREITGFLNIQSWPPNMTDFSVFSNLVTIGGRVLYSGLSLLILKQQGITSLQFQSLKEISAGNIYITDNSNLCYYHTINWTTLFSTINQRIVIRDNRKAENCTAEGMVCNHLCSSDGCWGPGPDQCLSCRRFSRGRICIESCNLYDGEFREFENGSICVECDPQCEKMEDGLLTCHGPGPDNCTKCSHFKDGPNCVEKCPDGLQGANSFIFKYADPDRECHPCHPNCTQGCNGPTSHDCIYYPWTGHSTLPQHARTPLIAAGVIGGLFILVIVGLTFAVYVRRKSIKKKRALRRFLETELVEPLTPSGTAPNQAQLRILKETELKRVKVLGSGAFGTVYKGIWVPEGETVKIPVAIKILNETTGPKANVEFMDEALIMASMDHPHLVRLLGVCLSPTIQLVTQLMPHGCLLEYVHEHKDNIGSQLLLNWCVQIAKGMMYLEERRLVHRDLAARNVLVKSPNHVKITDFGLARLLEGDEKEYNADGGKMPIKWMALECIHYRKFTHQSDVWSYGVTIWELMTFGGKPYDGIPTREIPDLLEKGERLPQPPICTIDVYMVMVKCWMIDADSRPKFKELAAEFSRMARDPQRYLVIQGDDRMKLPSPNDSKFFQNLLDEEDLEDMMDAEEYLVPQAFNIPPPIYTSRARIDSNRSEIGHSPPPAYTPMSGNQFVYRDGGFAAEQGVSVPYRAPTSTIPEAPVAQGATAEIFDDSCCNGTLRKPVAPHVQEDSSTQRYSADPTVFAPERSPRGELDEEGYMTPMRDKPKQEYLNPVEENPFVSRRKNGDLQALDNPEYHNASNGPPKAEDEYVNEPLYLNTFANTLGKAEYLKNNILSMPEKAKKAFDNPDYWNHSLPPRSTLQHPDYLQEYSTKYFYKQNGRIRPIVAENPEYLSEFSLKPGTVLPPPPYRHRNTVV
Receptor tyrosine-protein kinase erbB-2 (Homo sapiens), sequence (P04626 whole entry): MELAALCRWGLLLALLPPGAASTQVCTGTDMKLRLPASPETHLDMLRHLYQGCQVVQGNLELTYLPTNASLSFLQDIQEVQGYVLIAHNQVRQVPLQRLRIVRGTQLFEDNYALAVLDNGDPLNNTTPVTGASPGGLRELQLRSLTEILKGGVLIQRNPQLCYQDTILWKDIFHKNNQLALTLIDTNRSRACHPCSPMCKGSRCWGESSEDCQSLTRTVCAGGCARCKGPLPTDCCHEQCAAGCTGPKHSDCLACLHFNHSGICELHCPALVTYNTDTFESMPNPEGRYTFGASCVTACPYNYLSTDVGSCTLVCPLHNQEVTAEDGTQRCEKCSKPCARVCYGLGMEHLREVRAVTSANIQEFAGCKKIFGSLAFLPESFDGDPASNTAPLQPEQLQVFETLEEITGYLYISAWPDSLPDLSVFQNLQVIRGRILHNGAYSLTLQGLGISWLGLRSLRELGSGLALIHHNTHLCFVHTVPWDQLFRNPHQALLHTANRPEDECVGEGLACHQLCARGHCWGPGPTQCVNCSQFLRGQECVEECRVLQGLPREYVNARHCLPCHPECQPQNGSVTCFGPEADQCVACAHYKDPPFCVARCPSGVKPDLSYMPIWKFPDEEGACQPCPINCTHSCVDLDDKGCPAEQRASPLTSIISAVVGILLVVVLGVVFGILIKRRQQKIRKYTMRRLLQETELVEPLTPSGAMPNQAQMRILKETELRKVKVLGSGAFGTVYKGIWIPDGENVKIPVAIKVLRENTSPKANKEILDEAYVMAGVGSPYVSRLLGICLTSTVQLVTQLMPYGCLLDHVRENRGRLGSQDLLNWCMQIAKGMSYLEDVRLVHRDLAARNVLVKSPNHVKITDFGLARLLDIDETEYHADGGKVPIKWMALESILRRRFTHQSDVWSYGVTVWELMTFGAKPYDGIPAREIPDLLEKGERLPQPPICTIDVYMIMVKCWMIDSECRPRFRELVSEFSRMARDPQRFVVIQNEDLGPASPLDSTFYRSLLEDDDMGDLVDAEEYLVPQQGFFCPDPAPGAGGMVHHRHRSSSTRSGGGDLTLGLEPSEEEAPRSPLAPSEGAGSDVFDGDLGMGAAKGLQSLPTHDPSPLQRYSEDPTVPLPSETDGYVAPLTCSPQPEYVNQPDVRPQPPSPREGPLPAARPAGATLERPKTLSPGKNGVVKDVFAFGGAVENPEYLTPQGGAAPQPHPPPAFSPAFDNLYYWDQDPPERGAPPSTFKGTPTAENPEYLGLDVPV
Ephrin type-A receptor 2 (Homo sapiens), sequence (P29317 whole entry): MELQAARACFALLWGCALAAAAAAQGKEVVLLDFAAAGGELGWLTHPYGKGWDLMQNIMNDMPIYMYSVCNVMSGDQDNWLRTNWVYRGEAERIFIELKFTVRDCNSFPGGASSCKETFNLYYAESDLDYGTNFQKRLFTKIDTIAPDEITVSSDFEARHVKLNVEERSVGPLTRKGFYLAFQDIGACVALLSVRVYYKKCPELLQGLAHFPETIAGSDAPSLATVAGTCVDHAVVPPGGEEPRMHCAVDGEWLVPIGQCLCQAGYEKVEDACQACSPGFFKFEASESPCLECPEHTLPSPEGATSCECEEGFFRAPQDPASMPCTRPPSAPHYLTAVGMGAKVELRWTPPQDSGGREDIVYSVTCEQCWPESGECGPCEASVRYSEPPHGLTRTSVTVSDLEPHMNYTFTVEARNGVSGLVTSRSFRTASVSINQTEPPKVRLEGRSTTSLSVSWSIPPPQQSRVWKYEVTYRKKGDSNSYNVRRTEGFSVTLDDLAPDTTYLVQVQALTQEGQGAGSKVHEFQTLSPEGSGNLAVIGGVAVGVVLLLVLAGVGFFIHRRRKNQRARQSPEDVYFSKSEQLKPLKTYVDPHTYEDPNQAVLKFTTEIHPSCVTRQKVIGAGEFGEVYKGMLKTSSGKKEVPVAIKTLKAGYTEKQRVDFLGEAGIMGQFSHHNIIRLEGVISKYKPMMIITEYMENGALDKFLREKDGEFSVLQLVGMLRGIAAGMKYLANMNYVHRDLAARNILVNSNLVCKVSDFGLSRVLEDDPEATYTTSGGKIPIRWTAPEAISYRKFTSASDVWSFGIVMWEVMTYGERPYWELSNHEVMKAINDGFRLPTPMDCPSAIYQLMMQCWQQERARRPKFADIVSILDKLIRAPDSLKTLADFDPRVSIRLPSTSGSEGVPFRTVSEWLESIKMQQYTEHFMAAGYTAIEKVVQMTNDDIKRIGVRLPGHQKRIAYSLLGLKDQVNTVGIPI
Epidermal growth factor receptor (Homo sapiens), P00533 [L858R,T790M], sequence (P00533 whole entry T790M/L858R, looked up): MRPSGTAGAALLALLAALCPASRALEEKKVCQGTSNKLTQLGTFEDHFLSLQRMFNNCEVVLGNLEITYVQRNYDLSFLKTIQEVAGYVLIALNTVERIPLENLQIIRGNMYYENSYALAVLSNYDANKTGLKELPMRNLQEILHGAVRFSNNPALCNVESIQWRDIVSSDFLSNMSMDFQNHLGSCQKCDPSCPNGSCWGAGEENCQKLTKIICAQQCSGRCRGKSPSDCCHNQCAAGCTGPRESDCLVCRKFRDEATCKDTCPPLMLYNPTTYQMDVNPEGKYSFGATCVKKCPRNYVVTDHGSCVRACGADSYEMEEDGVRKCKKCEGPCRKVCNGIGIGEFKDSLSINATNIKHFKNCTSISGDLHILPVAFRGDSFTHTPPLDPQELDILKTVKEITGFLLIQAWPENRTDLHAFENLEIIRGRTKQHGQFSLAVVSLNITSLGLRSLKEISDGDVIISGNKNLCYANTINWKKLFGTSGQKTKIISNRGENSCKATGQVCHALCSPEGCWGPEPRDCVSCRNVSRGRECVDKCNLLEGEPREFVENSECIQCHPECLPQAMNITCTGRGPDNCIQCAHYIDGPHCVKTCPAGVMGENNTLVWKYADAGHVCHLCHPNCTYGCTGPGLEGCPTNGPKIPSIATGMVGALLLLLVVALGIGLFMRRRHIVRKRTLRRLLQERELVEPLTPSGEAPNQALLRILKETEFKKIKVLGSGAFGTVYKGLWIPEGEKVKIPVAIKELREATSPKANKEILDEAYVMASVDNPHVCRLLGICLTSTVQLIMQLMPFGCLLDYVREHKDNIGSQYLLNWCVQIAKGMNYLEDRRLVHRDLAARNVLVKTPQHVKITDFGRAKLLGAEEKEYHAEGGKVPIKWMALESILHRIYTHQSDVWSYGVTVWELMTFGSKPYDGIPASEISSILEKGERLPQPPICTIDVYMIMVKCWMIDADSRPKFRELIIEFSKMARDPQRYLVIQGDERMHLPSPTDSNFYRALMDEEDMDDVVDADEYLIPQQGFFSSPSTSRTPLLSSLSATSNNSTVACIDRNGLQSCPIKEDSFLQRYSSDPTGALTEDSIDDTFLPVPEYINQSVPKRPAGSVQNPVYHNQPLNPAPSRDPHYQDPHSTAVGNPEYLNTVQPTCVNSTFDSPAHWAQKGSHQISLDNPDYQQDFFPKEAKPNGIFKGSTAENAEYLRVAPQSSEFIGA

As usually defined, the inhibition is the drop in the measured response relative to a control, in per cent. On to `O=C(Nc1n[nH]c2cc(-c3cc(F)ccc3F)ccc12)C1CC1`, for which the inhibition in assay [1] is 1.25%; in [2], 3.1%; in assay [3] it was 2.41%; in assay [4], -2.28%; in assay [5], -0.08%; in assay [6] it was 1.66%. The inhibition came to 4.19% in assay [7]; 5.23% in assay [8]; 3.94% in [9]; 6.32% in [10]; 8.75% in assay [11]; 8.17% in [12]. The inhibition in [13] is 2.98%; in assay [14], 2.32%; in assay [15] it was 4.67%; in assay [16] it was 3.32%; in [17], 1.51%; in [18], 8.07%. The inhibition in assay [19] came out at 8.44%; in [20], 2.98%.

For the compound `CCc1nccc2c1nc(-c1nonc1N)n2CC`, the inhibition in assay [1] was -1.27%; in assay [2], -0.81%; in assay [3] it was 1.48%; in assay [4], 0.61%; in [5] it was 0.69%; in [6] it was -0.26%. The inhibition in assay [7] was 1.46%; in [8], 0.87%; in assay [9], -5.92%; in [10], -5.8%; in [11], -7.41%; in assay [12] it was 2.73%. In addition, the inhibition in [13] is -3.8%; in [14], 1.19%; in [15], 1.5%; in assay [16] it was -0.18%; in assay [17], -3.91%; in assay [18], 8.55%. The inhibition in assay [19] was 9.58%; in assay [20] it was 5.29%.

As to `COc1cc2ncn(-c3cc(OCc4ccccc4C(F)(F)F)c(C(C)=O)s3)c2cc1OC`, the inhibition in assay [1] is 0.97%; in assay [2] it was -1.84%; in assay [3], 0.68%; in assay [4], 1.98%; in assay [5], 2.23%; in [6], 1.78%. Further, the inhibition in assay [7] stood at 4.66%; in assay [8], 5.55%; in [9] it was 10.6%; in [10] it was 5.43%; in assay [11], 9%; in assay [12], 3.62%. The inhibition in assay [13] stood at 3.29%; in assay [14], 0.64%; in assay [15] it was 3.47%; in assay [16], 3.47%; in assay [17], 4.43%; in assay [18], 6.91%. In addition, the inhibition in assay [19] was 9.68%; in [20] it was 2.43%.
